# Test results: publication PMC7862700, “An all-to-all approach to the identification of sequence-specific readers for epigenetic DNA modifications on cytosine”
# Experiments:
# Test in all cases: DAPPL (digital affinity profiling via proximity ligation, sequencing); 10 mM Tris-HCl pH 7.5, 50 mM NaCl, 1 mM DTT, 4% glycerol, room temperature, 30 min; GST-TFs on glutathione beads, 16-mer random dsDNA library, 0.1% formaldehyde crosslink after washing; high values mean tight binding
# [1] = target: T1, FLI1 (Homo sapiens, UniProt Q01543 1-452); conditions: protein: recombinant; tags: N-terminal GST; dsDNA, one strand shown
# T1 sequence: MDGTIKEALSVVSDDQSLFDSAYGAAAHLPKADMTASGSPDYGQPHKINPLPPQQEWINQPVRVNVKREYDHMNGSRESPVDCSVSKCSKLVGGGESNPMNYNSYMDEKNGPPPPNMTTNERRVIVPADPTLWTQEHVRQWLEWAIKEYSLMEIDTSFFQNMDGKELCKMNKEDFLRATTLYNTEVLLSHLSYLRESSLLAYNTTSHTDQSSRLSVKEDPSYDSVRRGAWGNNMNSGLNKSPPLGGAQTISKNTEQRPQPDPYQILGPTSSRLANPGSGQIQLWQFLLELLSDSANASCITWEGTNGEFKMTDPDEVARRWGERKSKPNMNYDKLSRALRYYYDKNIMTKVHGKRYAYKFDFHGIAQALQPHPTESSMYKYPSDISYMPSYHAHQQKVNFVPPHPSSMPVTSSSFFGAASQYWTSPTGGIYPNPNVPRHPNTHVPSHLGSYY
# In short: (§1)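 The binding signal reported is, for every hexamer, its read frequency for a factor over its read frequency for the tag-only sample. Reads came from pools of yeast-expressed, GST-fused human transcription factors on glutathione beads, barcoded with DNA and mixed with that sample, which were incubated with 200 nmole of a random double-stranded 16-mer DNA library in Tris/NaCl/DTT/glycerol buffer at room temperature for 30 min. After washing, the pools were crosslinked with 0.1% formaldehyde, proximity-ligated with BsaI/T4 ligase for 1 h at 37 °C, PCR-amplified and sequenced on an Illumina NextSeq500.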
# [2] = target: T2, ELK1 (Homo sapiens, UniProt P19419 1-428); conditions: protein: recombinant; tags: N-terminal GST; dsDNA, one strand shown
# T2 sequence: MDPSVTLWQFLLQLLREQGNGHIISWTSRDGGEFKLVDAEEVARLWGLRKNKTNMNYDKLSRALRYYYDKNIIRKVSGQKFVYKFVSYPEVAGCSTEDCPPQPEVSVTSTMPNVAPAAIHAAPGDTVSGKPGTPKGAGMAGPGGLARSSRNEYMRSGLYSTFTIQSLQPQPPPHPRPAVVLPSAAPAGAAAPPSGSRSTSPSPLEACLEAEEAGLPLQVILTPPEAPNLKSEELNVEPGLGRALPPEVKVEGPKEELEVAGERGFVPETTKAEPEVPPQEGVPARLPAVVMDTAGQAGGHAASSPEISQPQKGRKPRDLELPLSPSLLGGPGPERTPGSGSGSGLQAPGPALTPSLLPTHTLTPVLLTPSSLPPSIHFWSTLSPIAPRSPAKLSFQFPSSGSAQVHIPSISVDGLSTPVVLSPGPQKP
# In short: as §1
# [3] = target: T3, GABPA (Homo sapiens, UniProt Q06546 1-454); conditions: protein: recombinant; tags: N-terminal GST; dsDNA, one strand shown
# T3 sequence: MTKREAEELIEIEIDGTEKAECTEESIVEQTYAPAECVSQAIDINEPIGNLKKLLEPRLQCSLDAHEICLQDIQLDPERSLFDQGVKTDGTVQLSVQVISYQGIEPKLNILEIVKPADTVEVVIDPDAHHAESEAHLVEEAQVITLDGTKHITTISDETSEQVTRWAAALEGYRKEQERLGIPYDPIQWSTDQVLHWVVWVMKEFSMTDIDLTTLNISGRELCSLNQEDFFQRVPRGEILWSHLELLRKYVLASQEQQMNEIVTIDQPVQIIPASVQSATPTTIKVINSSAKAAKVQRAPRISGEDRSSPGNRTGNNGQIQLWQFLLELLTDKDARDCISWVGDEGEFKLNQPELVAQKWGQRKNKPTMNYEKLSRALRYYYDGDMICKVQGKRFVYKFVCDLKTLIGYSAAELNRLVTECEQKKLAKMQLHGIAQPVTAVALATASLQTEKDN
# In short: as §1
# [4] = target: T4, ERG (Homo sapiens, UniProt P11308 1-479); conditions: protein: recombinant; tags: N-terminal GST; dsDNA, one strand shown
# T4 sequence: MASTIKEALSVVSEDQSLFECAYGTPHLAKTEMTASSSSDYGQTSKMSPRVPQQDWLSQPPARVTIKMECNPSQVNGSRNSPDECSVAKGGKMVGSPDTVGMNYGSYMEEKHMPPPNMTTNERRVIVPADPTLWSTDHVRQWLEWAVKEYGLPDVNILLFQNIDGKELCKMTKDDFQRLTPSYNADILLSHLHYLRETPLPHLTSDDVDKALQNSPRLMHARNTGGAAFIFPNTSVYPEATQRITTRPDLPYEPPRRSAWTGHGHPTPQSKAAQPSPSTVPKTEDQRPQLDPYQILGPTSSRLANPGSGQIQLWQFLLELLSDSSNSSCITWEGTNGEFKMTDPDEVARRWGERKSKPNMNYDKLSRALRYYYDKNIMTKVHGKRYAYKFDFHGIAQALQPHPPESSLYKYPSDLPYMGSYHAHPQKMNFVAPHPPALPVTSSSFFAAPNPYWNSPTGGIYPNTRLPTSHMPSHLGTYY
# In short: as §1
# [5] = target: ELF1 (Homo sapiens, UniProt P32519 1-619); conditions: protein: recombinant; tags: N-terminal GST; dsDNA, one strand shown
# In short: as §1
# [6] = target: T5, EHF (Homo sapiens, UniProt Q9NZC4 1-300); conditions: protein: recombinant; tags: N-terminal GST; dsDNA, one strand shown
# T5 sequence: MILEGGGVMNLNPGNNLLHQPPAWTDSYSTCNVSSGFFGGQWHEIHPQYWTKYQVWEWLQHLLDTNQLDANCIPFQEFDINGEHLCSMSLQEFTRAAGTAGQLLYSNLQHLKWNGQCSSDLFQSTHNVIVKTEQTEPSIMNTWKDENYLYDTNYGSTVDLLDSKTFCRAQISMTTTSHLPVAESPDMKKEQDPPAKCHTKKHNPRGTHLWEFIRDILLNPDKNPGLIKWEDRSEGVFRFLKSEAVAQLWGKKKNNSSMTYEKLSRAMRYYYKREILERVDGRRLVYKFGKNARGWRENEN
# In short: as §1
# [7] = target: SPI1 (Homo sapiens, UniProt P17947 1-270); conditions: protein: recombinant; tags: N-terminal GST; dsDNA, one strand shown
# In short: as §1
# [8] = target: SPIB (Homo sapiens, UniProt Q01892 1-262); conditions: protein: recombinant; tags: N-terminal GST; dsDNA, one strand shown
# In short: as §1
# [9] = target: T6, ELK3 (Homo sapiens, UniProt P41970 1-407); conditions: protein: recombinant; tags: N-terminal GST; dsDNA, one strand shown
# T6 sequence: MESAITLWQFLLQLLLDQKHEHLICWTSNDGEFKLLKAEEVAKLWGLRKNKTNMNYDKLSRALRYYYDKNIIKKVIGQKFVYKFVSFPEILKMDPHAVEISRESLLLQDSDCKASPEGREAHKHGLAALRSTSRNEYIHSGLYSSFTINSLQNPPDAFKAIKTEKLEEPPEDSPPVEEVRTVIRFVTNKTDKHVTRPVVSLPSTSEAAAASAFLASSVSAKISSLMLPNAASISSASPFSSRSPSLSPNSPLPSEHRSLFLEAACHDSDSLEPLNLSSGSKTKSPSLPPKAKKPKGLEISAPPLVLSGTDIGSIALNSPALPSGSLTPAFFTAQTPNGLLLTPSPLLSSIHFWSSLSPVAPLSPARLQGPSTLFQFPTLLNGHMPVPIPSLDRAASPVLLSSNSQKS
# In short: as §1
# [10] = target: T7, FEV (Homo sapiens, UniProt Q99581 1-238); conditions: protein: recombinant; tags: N-terminal GST; dsDNA, one strand shown
# T7 sequence: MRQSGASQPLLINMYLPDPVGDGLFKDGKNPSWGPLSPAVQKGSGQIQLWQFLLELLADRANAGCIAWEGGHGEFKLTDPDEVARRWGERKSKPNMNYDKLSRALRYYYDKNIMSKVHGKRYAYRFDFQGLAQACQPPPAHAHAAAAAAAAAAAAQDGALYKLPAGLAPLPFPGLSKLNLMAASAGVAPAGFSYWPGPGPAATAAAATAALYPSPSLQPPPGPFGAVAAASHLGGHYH
# In short: as §1
# [11] = target: ETV5 (Homo sapiens, UniProt P41161 1-510); conditions: protein: recombinant; tags: N-terminal GST; dsDNA, one strand shown
# In short: as §1
# [12] = target: HSF1 (Homo sapiens, UniProt Q00613 1-529); conditions: protein: recombinant; tags: N-terminal GST; chain copies: 3; dsDNA, one strand shown
# In short: as §1
# [13] = target: T8, SPIC (Homo sapiens, UniProt Q8N5J4 1-248); conditions: protein: recombinant; tags: N-terminal GST; dsDNA, one strand shown
# T8 sequence: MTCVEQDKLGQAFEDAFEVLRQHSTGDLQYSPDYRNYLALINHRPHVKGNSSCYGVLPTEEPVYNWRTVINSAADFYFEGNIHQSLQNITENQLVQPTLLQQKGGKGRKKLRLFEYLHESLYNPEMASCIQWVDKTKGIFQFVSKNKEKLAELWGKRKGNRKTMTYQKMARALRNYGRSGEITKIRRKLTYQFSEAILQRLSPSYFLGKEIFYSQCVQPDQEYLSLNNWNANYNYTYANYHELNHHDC
# In short: as §1
# [14] = target: ELF4 (Homo sapiens, UniProt Q99607 1-663); conditions: protein: recombinant; tags: N-terminal GST; dsDNA, one strand shown
# In short: as §1
# [15] = target: T9, ELK4 (Homo sapiens, UniProt P28324-2 1-405); conditions: protein: recombinant; tags: N-terminal GST; dsDNA, one strand shown
# T9 sequence: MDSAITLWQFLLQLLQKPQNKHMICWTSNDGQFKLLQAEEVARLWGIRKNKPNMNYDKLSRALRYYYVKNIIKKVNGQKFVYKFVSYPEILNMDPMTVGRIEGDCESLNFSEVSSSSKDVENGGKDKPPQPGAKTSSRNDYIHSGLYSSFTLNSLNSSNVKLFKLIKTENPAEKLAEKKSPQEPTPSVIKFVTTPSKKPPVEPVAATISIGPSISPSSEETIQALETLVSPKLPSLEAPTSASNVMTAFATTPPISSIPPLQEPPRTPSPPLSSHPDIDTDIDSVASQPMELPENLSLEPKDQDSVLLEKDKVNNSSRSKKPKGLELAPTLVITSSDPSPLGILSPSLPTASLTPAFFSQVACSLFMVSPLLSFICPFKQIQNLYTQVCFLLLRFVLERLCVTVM
# In short: as §1
# [16] = target: T10, ETV2 (Homo sapiens, UniProt O00321 1-342); conditions: protein: recombinant; tags: N-terminal GST; dsDNA, one strand shown
# T10 sequence: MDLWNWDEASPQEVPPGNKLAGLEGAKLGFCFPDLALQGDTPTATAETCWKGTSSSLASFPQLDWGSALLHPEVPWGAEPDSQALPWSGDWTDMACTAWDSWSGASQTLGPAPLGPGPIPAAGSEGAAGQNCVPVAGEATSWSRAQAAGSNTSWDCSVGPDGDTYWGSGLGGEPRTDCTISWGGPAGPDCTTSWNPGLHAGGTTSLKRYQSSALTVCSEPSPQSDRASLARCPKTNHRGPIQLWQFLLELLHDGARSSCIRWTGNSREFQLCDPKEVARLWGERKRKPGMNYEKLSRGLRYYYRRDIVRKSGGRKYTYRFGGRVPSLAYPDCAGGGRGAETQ
# In short: as §1
# [17] = target: T11, ELF3 (Homo sapiens, UniProt P78545 1-371); conditions: protein: recombinant; tags: N-terminal GST; dsDNA, one strand shown
# T11 sequence: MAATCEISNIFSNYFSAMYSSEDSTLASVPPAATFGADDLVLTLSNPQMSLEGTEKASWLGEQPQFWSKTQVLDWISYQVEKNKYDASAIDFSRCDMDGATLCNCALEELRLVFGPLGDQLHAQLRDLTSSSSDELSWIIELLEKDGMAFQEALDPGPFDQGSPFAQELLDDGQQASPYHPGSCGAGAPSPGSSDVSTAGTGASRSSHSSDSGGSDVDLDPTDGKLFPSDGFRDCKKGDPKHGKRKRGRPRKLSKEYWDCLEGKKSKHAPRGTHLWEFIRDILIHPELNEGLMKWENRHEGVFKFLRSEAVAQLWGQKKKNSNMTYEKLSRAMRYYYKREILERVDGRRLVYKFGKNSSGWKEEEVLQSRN
# In short: as §1
# [18] = target: ETV1 (Homo sapiens, UniProt P50549 1-477); conditions: protein: recombinant; tags: N-terminal GST; dsDNA, one strand shown
# In short: as §1
# Sequence of ELF4 (Q99607 whole entry): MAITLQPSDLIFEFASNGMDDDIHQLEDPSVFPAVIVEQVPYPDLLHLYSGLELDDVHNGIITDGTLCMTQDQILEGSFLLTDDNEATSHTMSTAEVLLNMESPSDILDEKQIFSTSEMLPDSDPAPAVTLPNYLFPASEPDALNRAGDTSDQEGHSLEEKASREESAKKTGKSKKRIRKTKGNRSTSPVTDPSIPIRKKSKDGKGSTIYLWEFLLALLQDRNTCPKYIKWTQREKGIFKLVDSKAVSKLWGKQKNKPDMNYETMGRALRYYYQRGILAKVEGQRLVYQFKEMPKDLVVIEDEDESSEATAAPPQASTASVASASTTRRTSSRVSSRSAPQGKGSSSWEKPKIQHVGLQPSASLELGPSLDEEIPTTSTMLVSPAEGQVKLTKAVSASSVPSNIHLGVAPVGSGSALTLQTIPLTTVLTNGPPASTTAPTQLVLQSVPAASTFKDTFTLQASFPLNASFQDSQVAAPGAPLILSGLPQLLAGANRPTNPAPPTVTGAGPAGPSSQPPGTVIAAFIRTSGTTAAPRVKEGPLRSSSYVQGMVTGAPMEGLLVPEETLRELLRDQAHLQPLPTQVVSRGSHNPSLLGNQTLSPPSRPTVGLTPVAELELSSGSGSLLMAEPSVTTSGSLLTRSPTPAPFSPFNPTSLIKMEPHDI
# Sequence of ETV1 (P50549 whole entry): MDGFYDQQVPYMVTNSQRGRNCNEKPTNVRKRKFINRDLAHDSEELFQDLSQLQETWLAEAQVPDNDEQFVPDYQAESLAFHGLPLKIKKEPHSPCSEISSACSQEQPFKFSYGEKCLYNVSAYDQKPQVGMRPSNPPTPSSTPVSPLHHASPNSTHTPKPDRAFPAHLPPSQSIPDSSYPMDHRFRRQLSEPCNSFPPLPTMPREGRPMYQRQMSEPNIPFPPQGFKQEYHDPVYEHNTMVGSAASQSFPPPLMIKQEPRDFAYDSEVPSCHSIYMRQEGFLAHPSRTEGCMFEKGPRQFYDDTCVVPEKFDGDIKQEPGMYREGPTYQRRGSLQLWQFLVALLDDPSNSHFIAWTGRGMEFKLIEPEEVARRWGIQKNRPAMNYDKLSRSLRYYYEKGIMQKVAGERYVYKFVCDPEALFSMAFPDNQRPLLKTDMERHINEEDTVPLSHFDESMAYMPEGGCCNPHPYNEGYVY
# Sequence of HSF1 (Q00613 whole entry): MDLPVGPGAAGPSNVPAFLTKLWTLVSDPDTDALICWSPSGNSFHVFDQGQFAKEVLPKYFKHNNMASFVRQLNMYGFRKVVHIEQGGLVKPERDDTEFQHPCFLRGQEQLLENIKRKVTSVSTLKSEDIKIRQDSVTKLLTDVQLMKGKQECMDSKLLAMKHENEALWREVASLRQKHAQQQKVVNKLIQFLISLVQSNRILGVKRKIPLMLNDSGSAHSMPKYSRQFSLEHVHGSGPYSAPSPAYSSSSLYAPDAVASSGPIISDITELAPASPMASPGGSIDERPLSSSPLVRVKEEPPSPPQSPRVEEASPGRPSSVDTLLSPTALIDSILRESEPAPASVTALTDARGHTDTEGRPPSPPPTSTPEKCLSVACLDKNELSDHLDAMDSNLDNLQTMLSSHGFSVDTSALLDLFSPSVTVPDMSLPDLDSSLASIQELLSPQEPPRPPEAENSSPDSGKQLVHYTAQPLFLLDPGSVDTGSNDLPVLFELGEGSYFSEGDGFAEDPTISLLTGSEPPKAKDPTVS
# Sequence of SPIB (Q01892 whole entry): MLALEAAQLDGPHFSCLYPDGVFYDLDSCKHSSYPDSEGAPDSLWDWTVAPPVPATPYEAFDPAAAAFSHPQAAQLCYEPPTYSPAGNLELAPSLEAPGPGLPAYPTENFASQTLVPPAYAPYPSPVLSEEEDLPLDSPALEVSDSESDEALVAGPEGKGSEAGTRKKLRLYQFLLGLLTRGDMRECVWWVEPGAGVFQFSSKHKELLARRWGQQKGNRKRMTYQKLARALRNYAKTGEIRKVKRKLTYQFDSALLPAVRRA
# Sequence of ETV5 (P41161 whole entry): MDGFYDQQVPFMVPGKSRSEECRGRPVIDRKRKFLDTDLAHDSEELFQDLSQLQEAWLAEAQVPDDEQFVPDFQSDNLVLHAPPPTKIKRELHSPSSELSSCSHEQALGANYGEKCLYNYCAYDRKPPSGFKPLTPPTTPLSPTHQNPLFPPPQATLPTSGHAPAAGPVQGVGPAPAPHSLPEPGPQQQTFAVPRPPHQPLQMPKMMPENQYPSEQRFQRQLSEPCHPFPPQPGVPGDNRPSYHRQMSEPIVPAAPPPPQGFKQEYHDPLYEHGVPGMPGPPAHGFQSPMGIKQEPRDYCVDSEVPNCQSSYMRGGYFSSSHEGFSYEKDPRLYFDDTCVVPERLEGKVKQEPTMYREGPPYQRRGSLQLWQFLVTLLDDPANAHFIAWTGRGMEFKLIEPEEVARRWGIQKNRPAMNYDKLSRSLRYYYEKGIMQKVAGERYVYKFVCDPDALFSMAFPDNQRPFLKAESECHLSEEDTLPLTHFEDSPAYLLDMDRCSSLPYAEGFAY
# Sequence of ELF1 (P32519 whole entry): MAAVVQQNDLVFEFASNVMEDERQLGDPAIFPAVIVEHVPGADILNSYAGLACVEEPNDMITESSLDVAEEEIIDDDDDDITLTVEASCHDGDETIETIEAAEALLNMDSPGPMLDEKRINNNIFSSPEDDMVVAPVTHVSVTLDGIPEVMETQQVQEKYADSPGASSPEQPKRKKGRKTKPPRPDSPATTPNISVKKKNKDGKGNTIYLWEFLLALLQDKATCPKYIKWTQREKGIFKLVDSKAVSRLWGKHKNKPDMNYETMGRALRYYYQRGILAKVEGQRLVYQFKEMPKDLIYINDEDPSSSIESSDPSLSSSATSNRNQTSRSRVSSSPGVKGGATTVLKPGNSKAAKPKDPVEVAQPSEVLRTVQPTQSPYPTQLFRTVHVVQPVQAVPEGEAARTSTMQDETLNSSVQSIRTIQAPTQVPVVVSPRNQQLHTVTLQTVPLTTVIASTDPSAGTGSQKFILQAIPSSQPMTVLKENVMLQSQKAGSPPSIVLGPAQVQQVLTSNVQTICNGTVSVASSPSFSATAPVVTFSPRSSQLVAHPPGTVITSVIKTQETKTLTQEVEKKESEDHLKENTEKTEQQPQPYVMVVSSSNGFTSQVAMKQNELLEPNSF
sequence,measurement,setting,value
TGCCGA,binding signal,[1],"1.07 fold enrichment (6-mer frequency, TF over GST control)"
same,binding signal,[2],"1.25 fold enrichment (6-mer frequency, TF over GST control)"
same,binding signal,[3],"1.21 fold enrichment (6-mer frequency, TF over GST control)"
same,binding signal,[4],"1.1 fold enrichment (6-mer frequency, TF over GST control)"
same,binding signal,[5],"1.03 fold enrichment (6-mer frequency, TF over GST control)"
same,binding signal,[6],"1.24 fold enrichment (6-mer frequency, TF over GST control)"
same,binding signal,[7],"1.2 fold enrichment (6-mer frequency, TF over GST control)"
same,binding signal,[8],"1.18 fold enrichment (6-mer frequency, TF over GST control)"
same,binding signal,[9],"1.1 fold enrichment (6-mer frequency, TF over GST control)"
same,binding signal,[10],"1.11 fold enrichment (6-mer frequency, TF over GST control)"
same,binding signal,[11],"1.19 fold enrichment (6-mer frequency, TF over GST control)"
same,binding signal,[12],"1.07 fold enrichment (6-mer frequency, TF over GST control)"
same,binding signal,[13],"1.37 fold enrichment (6-mer frequency, TF over GST control)"
same,binding signal,[14],"1.19 fold enrichment (6-mer frequency, TF over GST control)"
same,binding signal,[15],"1.14 fold enrichment (6-mer frequency, TF over GST control)"
same,binding signal,[16],"1.08 fold enrichment (6-mer frequency, TF over GST control)"
same,binding signal,[17],"1.16 fold enrichment (6-mer frequency, TF over GST control)"
same,binding signal,[18],"1.14 fold enrichment (6-mer frequency, TF over GST control)"
